# Results published in PubChem BioAssay (NCI).
# About 83,000 compounds went through this panel and 20% of them were active in at least one assay; those are over-represented in the sample as a whole.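 Compound tested at a single concentration for 48 hours in 96-well plates; a percent growth value below 10 was scored as active.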 Unmarked numbers belong to inactive results. The source made the active and inactive calls.
# Legend:
# Assay in all cases: NCI-60 one-dose screen, 48 h (100 = growth as untreated, 0 = no growth, -100 = all killed)
# Settings in all cases: 10 µM unless noted
# SNB-75 CNS = system: SNB-75 CNS
# SNB-19 CNS = system: SNB-19 CNS
# U251 CNS = system: U251 CNS
# SK-MEL-5 melanoma = system: SK-MEL-5 melanoma
# UACC-62 melanoma = system: UACC-62 melanoma
# LOX IMVI melanoma = system: LOX IMVI melanoma
# SK-MEL-28 melanoma = system: SK-MEL-28 melanoma
# PC-3 prostate = system: PC-3 prostate
# SK-MEL-2 melanoma = system: SK-MEL-2 melanoma
SMILES,growth (SNB-75 CNS),growth (SNB-19 CNS) [%],growth (U251 CNS),growth (SK-MEL-5 melanoma),growth (UACC-62 melanoma),growth (LOX IMVI melanoma),growth (SK-MEL-28 melanoma),growth (PC-3 prostate),growth (SK-MEL-2 melanoma)
N=C(N)/N=C(\CCc1nc2ccccc2[nH]1)c1nc2ccccc2[nH]1,82.5%,93.6,103%,98%,82.2%,85.4%,100%,,
COc1ccc(/C=C(\C#N)c2ccccc2)cc1,64.6%,80.8,81.4%,81%,,89.7%,90.6%,83.3%,
COc1ccc(-c2c(-c3cc(OC)c(OC)c(OC)c3)noc2N)cc1,52.7%,38.7,22.2%,,43.9%,17.6%,58.6%,21.8%,72.6%
Cc1c(N(C)CS(=O)(=O)O)c(=O)n(-c2ccccc2)n1C,111%,101,100%,,96.9%,104%,108%,94.8%,106%
COc1ccc(-c2cc(Cc3cccs3)c(=O)n(Cn3cncn3)n2)cc1,106%,91.8,97.2%,92.9%,86.2%,98%,108%,,
CCOc1cc(-c2ccc[nH]2)[nH]c1/C=C1\N=C(C)C(C(=O)OC)=C1C,-65% (active),11.9,-62.4% (active),-93% (active),-74.7% (active),-56.5% (active),-83.5% (active),,
CCCCCCC(C)(O)c1ccccc1 (configuration not stated),90.6%,104,109%,109%,96.5%,92%,115%,,
COc1ccc2[nH]cc(/C=C3/C(=O)Nc4ccc(F)cc43)c2c1,43.2%,88.2,80.1%,93.1%,,74.9%,96.2%,76.4%,91.7%
CC(=O)c1nc2ccccc2n1CCn1cc(CC(N)C(=O)O)c2ccccc21 (configuration not stated),74.7%,92.6,102%,96.1%,79.5%,89.4%,109%,,
CC1=CSC2=NCCN12,98.4%,101,109%,106%,100%,94.4%,118%,,
CN1CCCC1c1cccnc1 (configuration not stated),99.7%,105,97.1%,87.7%,94.1%,100%,101%,48.7%,-0.647% (active)
O=C(CCc1nnc(SCc2ccccc2)s1)c1nc2ccccc2[nH]1,90.5%,93.2,89.6%,99.4%,84.8%,80.8%,108%,,
CCOC(Cc1c(N)[nH]c(=S)[nH]c1=O)OCC,96.7%,106,103%,95.5%,104%,95.3%,102%,95.3%,124%
N#Cc1c(N2CCOCC2)nc2sc3cc(Cl)ccc3n2c1=N,63.7%,77.8,96.6%,78.3%,89.4%,93%,103%,75.9%,103%
NCCCc1nnc(CCC(=O)c2nc3ccccc3[nH]2)o1,90.8%,102,102%,108%,90.2%,90.9%,105%,,
O=C(CCc1nnc(Cn2ccnc2)o1)c1nc2ccccc2[nH]1,97.9%,108,110%,104%,91%,90.4%,,,
Oc1ccccc1/C=N\Nc1ccccc1,71.9%,86,75.9%,,,53%,102%,36.3%,92.1%

SMILES,growth (SNB-75 CNS),growth (SNB-19 CNS) [%],growth (U251 CNS),growth (SK-MEL-5 melanoma),growth (UACC-62 melanoma),growth (LOX IMVI melanoma),growth (SK-MEL-28 melanoma),growth (PC-3 prostate),growth (SK-MEL-2 melanoma)
CCOC(=O)c1c(NC(=O)C2CCCCC2C(=O)O)sc2c1CCCC2 (configuration not stated),97.3%,99.8,99.1%,95.1%,103%,90%,110%,101%,107%
CC1(C)OC(=O)C(=Cc2ccccc2Br)C(=O)O1,81.8%,94.3,96.8%,97.6%,,94.1%,115%,92.5%,97.6%
COC(=O)CCC1=C(C)C(C)=N/C1=C\c1[nH]c(-c2ccc[nH]2)cc1OC,-34.9% (active),35,-22.9% (active),-91.5% (active),-67.4% (active),-55.5% (active),10.7%,,
c1csc([C@@H]2C[C@@H]3Cc4ccc5ccccc5c4N2O3)c1,87.1%,97.5,96.8%,101%,79.7%,98.9%,103%,,
Cn1cc(-c2csc(-c3c[nH]c4ncccc34)n2)c2cc(Br)cnc21,-28.8% (active),50.5,3.32% (active),35.8%,32.5%,20.5%,27.7%,34.9%,78.2%
C[N+]1(CCC[N+]2(C)C[C@@H]3[C@H](C2)[C@@H]2C=C[C@H]3C2)CCOCC1 (some centres not stated),103%,107,109%,106%,97.7%,96%,109%,,
Cc1cc(=O)n2n1-c1ccc(Cl)cc1NC(=O)C2,86.6%,97.5,95.2%,97.5%,107%,98.6%,101%,89.8%,118%
Clc1ccc([C@@H]2C[C@@H]3Cc4cc(Br)c5ccccc5c4N2O3)c(Cl)c1,56.2%,83.8,60.6%,93.8%,62.8%,72.1%,69.9%,,
O[C@@H]1Cc2ccc3ccccc3c2N[C@H](c2ccoc2)C1,95.5%,102,100%,92.8%,101%,92.7%,125%,,
O=C(/C=C/c1cc2ccccc2[nH]c1=O)c1ccc(Cl)cc1,16.8%,47.6,24.8%,56.2%,31.4%,-69.2% (active),,,18.8%
O=[N+]([O-])c1ccc(N/N=C/c2c(O)ccc3ccccc23)nc1,69.3%,62.7,35.8%,40%,41.7%,21%,64.8%,,
O=C1N(C2CCCCC2)C(=O)N1C1CCCCC1,,68.6,,16.9%,38.9%,31%,,-3% (active),-7.37% (active)
Cc1cc(C)c2c(c1)N1OC(C2)C[C@H]1/C=C/c1ccccc1 (some centres not stated),109%,103,107%,93.7%,88%,94.4%,104%,,
CCCCCCCCCCCCNc1ncnc2[nH]ncc12,105%,,87.7%,,57.1%,44.6%,100%,69.7%,85.9%
Clc1ncn[nH]1,83.6%,102,98.2%,111%,99.7%,102%,103%,,99.4%
O=c1cc(-c2cccnc2)oc2c1ccc1ccccc12,54.4%,64.7,48.8%,63.3%,70.3%,75.5%,69.3%,,110%
